# Source: PubChem (The Scripps Research Institute Molecular Screening Center)
# Sampled rows, rich in hits. Any-hit rate of the full collection: about 2.3%.
# CHO-K1 Ca ag – M1 agonist counterscreen hit in parental CHO-K1 cells. AID 602248. actives 0.48% (n = 360,000). Fluo-8 calcium fluorescence; scaled to maximal ATP response, vehicle zero. activation, % at 3 µM; in the data active means activation above about 15%;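 further: untransfected CHO-K1 host cells lacking M1 receptor as counterscreen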
# CHO-K1 Ca antag – nonselective inhibitor or artifact in parental CHO-K1 cells | ATP-induced calcium, Fluo-8 fluorescence | inhibition, % at 3 µM | actives 0.6% (n = 360,000) | AID 602250;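 active means inhibition above a per-plate cutoff, the plate's mean sample inhibition plus 3 SD, cut at about 24% in these data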
# CHO-K1 Ca PAM – M1 PAM counterscreen hit in parental CHO-K1 cells; actives 0.02% (n = 360,000); ATP EC20, Fluo-8 calcium fluorescence; 0% at ATP EC20, 100% at ATP max; activation, % at 3 µM;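 active means activation above the run cutoff, the mean activation of all test compounds plus 3 SD, cut at about 40% in these data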;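 further: peak over basal fluorescence ratio in a 140 s read after ATP addition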
# M1 ag – agonists of human M1 muscarinic receptor | CHO-K1 hM1, Fluo-8 calcium fluorescence, agonist mode; 0% DMSO, 100% acetylcholine EC100 | activation, % at 3 µM | P11229 | actives 0.33% (n = 360,000);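 active means activation above the run's mean compound activation plus 3 SD, cut at about 16% in these data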;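 further: peak over basal fluorescence ratio within a 140 s kinetic read after compound addition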
# Target sequence (P11229 whole entry, looked up): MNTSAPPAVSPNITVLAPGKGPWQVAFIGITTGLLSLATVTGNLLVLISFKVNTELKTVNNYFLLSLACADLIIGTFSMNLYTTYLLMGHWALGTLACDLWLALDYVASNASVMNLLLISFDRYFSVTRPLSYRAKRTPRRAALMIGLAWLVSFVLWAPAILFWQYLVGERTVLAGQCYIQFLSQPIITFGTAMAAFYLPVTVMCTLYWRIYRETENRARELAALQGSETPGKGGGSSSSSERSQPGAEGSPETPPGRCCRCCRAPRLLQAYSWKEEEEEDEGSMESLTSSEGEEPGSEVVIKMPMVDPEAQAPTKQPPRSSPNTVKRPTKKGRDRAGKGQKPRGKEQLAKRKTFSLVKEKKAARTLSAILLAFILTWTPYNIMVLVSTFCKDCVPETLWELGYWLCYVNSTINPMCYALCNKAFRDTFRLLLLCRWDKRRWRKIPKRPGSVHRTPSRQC
# M1 antag – blocks human M1 muscarinic receptor. P11229. CHO-K1 hM1, Fluo-8 calcium fluorescence, ACh EC80 antagonist. inhibition, % at 3 µM. actives 1.3% (n = 360,000). AID 588852;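 active means percent inhibition above its own plate's cutoff, namely the mean of that plate's compound wells plus 3 SD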;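 further: peak over basal fluorescence ratio during 140 s after agonist addition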
# CHRM1 PAM – human CHRM1 positive allosteric modulation; activation, % at 3 µM; CHO-K1 hM1, Fluo-8 calcium fluorescence, ACh EC20; 0% = ACh EC20, 100% = maximal ACh; AID 588819; actives 0.088% (n = 360,000); in the data active means activation above about 19%, passing the limit was not always enough
# Numbers stand for hits; n = inactive.
SMILES,CHO-K1 Ca ag,CHO-K1 Ca antag,CHO-K1 Ca PAM,M1 ag,M1 antag,CHRM1 PAM
COC(=O)c1ccccc1NC(=O)COc1ccc2c(c1)OCO2,n,29.7,n,n,n,n
CC(=O)Nc1cccc(C(=O)OCC(=O)NC2CCCCCCC2)c1,15,n,n,n,n,n
O=S(=O)(Nc1ccc(-c2csc(-c3ccccc3)n2)cc1)c1ccc(F)cc1,n,n,n,n,n,n
CC(C)CN(CCNC(=O)CC1Oc2ccccc2NC1=O)CC(C)C (stereo unspecified),n,n,n,n,n,n
CCOc1ccccc1CN1CCCC(C(=O)Nc2cccc(-n3cccn3)c2)C1 (stereo unspecified),n,n,n,n,71,n
C=CCC[C@@H](Cc1ccc(F)cc1)C(=O)OC[C@H](C)NC(=O)[C@@H](CC=C)CC(=O)N[C@@H](CO)Cc1ccccc1,n,n,n,n,n,n
CCCCNC(=O)c1ccc2nc(CC)c(N(CC)CCN(C)C)n2c1,n,n,n,n,n,n
COc1ccc(S(N)(=O)=O)cc1C(=O)OCCCOc1ccc(F)cc1,18,n,n,n,n,n
CN1CCN(C(=O)C(C(=O)c2ccc(F)cc2)n2ccccc2=O)CC1 (stereo unspecified),n,n,n,n,n,n
CCCCC(CC)C(=O)N1CCN(C(=O)c2ccco2)CC1 (stereo unspecified),n,n,n,n,n,n
CCC(=O)c1ccc(OCC(=O)Nc2nc(-c3cccnc3)cs2)cc1,n,n,n,n,26.9,n
COc1cc(/C=N/NC(=O)c2ccc(CN3c4cccc5cccc(c45)S3(=O)=O)cc2)cc(OC)c1O,n,n,n,n,n,n
COCc1ccc(C(=O)N(C)CC2CCCN(CCc3ccccc3F)C2)o1 (stereo unspecified),n,n,n,n,48.4,n
CCCCn1nnnc1C(c1cccc2ccccc12)N1CCN(C/C=C/c2ccccc2)CC1 (stereo unspecified),n,n,n,n,95,n
Cc1ccc(NC(=O)CN2CCCN(S(=O)(=O)c3ccc(Br)s3)CC2)cc1,n,23.8,n,n,n,n
Cc1ccc(/C=C2\SC(=S)N(CCC(=O)NNC(=O)c3cccc(O)c3)C2=O)cc1,n,n,n,n,32,n
CCOC(=O)C1CCCN(c2cc(=O)n(Cc3ccc(F)cc3)c(=O)[nH]2)C1 (stereo unspecified),n,n,n,22,n,n
CCOc1ccc(S(=O)(=O)Nc2nc3ccccc3nc2Cl)cc1,n,n,n,n,n,n
CCNC(=O)CC1C(=O)N(c2ccccc2)C(=O)N1CCOC (stereo unspecified),n,n,n,n,n,n
CC(C)OCCCNc1ncnc2c1[nH]c1ccccc12,16,n,n,n,39,n
CC(=O)Nc1sc2c(c1C(c1ccccn1)N1CCCC1)CCCC2 (stereo unspecified),n,n,n,n,n,n
CCN(CC)CCNC(=O)c1ccc(NC(=O)c2cccc(S(=O)(=O)N3c4ccccc4CC3C)c2)cc1 (stereo unspecified),n,n,n,n,100.3,n
O=C(O)COc1ccccc1C=NNC(=O)c1ccccc1NS(=O)(=O)c1cccs1,n,n,n,n,n,n
CN(Cc1cccs1)c1nc(-c2cccnc2)nc2ccccc12,n,n,n,n,35.2,n
CC[n+]1c(/C=C/c2cc([N+](=O)[O-])ccc2O)ccc2ccccc21,n,23.9,n,n,n,n
SMILES,CHO-K1 Ca ag,CHO-K1 Ca antag,CHO-K1 Ca PAM,M1 ag,M1 antag,CHRM1 PAM
O=C(Cc1n[nH]c(=O)c2ccccc12)NC(c1ccccc1)c1ccccc1,n,n,n,n,n,n
CN(CC(=O)Nc1c(Cl)cccc1Cl)C(=O)c1cc(-c2cccs2)nn1-c1ccccc1,n,n,n,n,n,n
COc1cc(OC)cc(C(=O)N[C@H](C(=O)OCC(=O)Nc2ccc3c(c2)OCO3)C(C)C)c1,n,n,n,n,n,n
Cc1ccc(C(=O)/C=C/NCc2ccc(F)cc2)cc1,n,25.0,n,n,n,n
CCN(CC)CCOCCOC(=O)C(CC)(CC)c1ccccc1,n,n,n,n,38,n
CC1CCN(C(=O)CN(CCc2ccccc2)S(C)(=O)=O)CC1,n,n,n,n,n,n
Nc1nc(NCCN2CCOCC2)nc(NCc2ccccc2)c1[N+](=O)[O-],n,n,n,n,n,n
NS(=O)(=O)c1ccc(-c2ccc(/C=N/Nc3ccc(C(=O)O)cc3)o2)cc1,n,n,n,n,n,n
O=C(CCCN1C(=O)/C(=C/c2cccs2)SC1=S)Nc1cccc(O)c1,n,n,n,n,25,n
O=S(=O)(Nc1ncn[nH]1)c1ccc2ccccc2c1,n,n,n,n,n,n
O=C(CCNC(=O)c1ccco1)NCc1ccc(C(=O)O)cc1,n,n,n,n,n,n
CCOc1ccccc1C1C(C#N)=C(N)Oc2cc(C)n(Cc3ccccn3)c(=O)c21 (stereo unspecified),n,32,n,n,n,n
O=S(=O)(c1ccc2c(c1)OCCO2)N1CCC(n2nnc3cc(C(F)(F)F)ccc32)CC1,n,n,n,n,31,n
CC(C(=O)N(C)c1ccccc1)N1CCN(C(=O)c2ccccc2)CC1 (stereo unspecified),n,n,n,n,n,n
Cc1noc(C)c1CSCC(=O)N1CCN(c2ccc([N+](=O)[O-])cc2)CC1,n,n,n,n,57.5,n
O=c1nc2ccccc2c(NS(=O)(=O)c2ccccc2)n1-c1ccccc1,n,n,n,n,n,n
CC1(C)C(=O)Nc2ccccc2N1C(=O)COC(=O)c1cc(S(C)(=O)=O)ccc1Cl,n,n,n,n,n,n
O=C(CNC(=O)c1ccco1)NNC(=O)c1cccc(Cl)c1,n,n,n,n,n,n
O=C(CSc1nccc(=O)[nH]1)Nc1cccc2ccccc12,n,n,n,n,n,n
CC(OC(=O)/C(C#N)=C/c1ccc(N(C)C)cc1)C(=O)NCc1ccco1 (stereo unspecified),n,n,n,n,n,n
NC(=O)Cc1ccc(C(=O)c2ccccc2F)s1,n,25,n,n,n,n
O=C(Nc1ccc(F)c(Cl)c1)c1cc(C2CCCCN2C(=O)c2ccccc2)on1 (stereo unspecified),n,n,n,n,n,n
O=C1CSC(c2ccc([N+](=O)[O-])cc2)N1CCN1CCCCC1 (stereo unspecified),n,n,n,18.7,n,n
CN(C)c1ccc(CN2CCC(C(=O)NC(c3ccc(F)cc3)c3ccc4ccccc4n3)CC2)cc1 (stereo unspecified),n,n,n,n,53.8,n
